Source: PubChem BioAssay AID1970 (National Center for Advancing Translational Sciences (NCATS), 2009)
Inconclusive results are not listed. A number with no mark means an inactive call. Active and inactive are the calls of the source. Calls come from the whole dose curve; as a rule, active = well fitted inhibition curve with a large enough effect; inconclusive = small, poorly fitted or top-dose-only effect; inactive = flat fitted curve, though single readings scatter.

The compounds below were run against Dual specificity protein kinase CLK4 (Homo sapiens) (UniProt Q9HAZ1) (assay: Confirmation Assay for Inhibitors of CDC-like Kinase 4 (Kinase-Glo Assay)). Conditions: recombinant Clk4, Kinase-Glo ATP depletion luminescence; series mostly up to 47.7 µM; activity, negative = inhibition: at the top concentration.
Chain of Dual specificity protein kinase CLK4 (Homo sapiens) (Q9HAZ1 whole entry, looked up): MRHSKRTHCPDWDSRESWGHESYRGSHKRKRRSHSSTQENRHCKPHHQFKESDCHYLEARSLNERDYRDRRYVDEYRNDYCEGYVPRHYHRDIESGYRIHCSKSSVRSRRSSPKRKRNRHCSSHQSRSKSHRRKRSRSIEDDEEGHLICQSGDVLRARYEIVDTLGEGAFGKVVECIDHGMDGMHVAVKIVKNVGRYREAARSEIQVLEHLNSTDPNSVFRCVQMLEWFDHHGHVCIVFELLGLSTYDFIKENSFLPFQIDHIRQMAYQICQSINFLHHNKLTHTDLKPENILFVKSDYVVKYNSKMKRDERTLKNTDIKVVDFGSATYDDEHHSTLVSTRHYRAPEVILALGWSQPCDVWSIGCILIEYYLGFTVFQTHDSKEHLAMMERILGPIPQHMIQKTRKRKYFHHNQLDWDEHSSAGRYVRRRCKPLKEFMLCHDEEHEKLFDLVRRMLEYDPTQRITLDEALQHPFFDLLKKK
Summary of the method: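 Read-out was Kinase-Glo luciferase luminescence of ATP left after 4.5 h room-temperature reaction. Final conditions: Clk4 25 nM, ATP 1 uM, RS peptide 100 uM, 25 mM Tris pH 7.5, 10 mM MgCl2, 0.5 mM EGTA, 2.5 mM DTT, 0.01% Triton X-100.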

SMILES | Potency | activity, negative = inhibition [%]
Cc1nc(CSc2ncnc3ccc(-c4ccc5c(c4)OCO5)cc23)cs1 | 184 nM (active) | –
Cc1ccc(CNc2ncnc3ccc(-c4ccc5c(c4)OCO5)cc23)s1 | 189 nM (active) | –
CC(c1ccco1)N(C)c1ncnc2ccc(-c3ccc4c(c3)OCO4)cc12 (stereo unspecified) | 67.1 nM (active) | –
Cc1csc(CNc2ncnc3ccc(-c4ccc5c(ccn5C)c4)cc23)c1 | 35500 nM (active) | –
Cc1cccc(CNc2ncnc3ccc(-c4cccc(Cl)c4)cc23)c1 | 14100 nM (active) | –
Clc1cccc(-c2ccc3ncnc(NCc4cccs4)c3c2)c1 | 7940 nM (active) | –
c1cncc(CNc2ncnc3ccc(-c4ccc5c(c4)OCO5)cc23)c1 | 100 nM (active) | –
Cc1occc1-c1ccc2ncnc(NCCc3cnc[nH]3)c2c1 | 519 nM (active) | –
COc1cccc(-c2ccc3ncnc(NCc4cccs4)c3c2)c1 | 519 nM (active) | –
Cc1cccc(CNc2ncnc3ccc(-c4ccc5c(c4)OCO5)cc23)c1 | 112 nM (active) | –
c1nc(OCc2cnc[nH]2)c2cc(-c3ccc4c(c3)OCO4)ccc2n1 | 6540 nM (active) | –
FC1(F)Oc2ccc(-c3ccc4ncnc(NCc5cccs5)c4c3)cc2O1 | 18400 nM (active) | –
Cn1ccc2cc(-c3ccc4ncnc(NCc5cccs5)c4c3)ccc21 | 31600 nM (active) | –
CCN(Cc1sccc1C)c1ncnc2ccc(-c3ccc4c(c3)OCO4)cc12 | 146 nM (active) | –
CCOC(=O)c1ccc(-c2ccc3ncnc(NCc4csc(C)n4)c3c2)o1 | 654 nM (active) | –
OCc1ccc(-c2ccc3ncnc(NCCc4cnc[nH]4)c3c2)o1 | 733 nM (active) | –
Cc1cccc(-c2ccc3ncnc(NCc4cc(C)cs4)c3c2)c1 | 14100 nM (active) | –
c1c[nH]c(CNc2ncnc3ccc(-c4ccc5c(c4)OCO5)cc23)n1 | 94.7 nM (active) | –
Cc1occc1CNc1ncnc2ccc(-c3ccc4c(c3)OCO4)cc12 | 47.5 nM (active) | –
Cc1csc(CNc2ncnc3ccc(-c4ccco4)cc23)c1 | – | -2.38
Cc1cccc(CNc2ncnc3ccc(-c4ccccc4Cl)cc23)c1 | 12600 nM (active) | –
Cc1cccc(-c2ccc3ncnc(NCc4cccc(F)c4)c3c2)c1 | 4470 nM (active) | –
Clc1ccccc1-c1ccc2ncnc(NCc3cccs3)c2c1 | 7940 nM (active) | –
Cc1nc(C)c(-c2ccc3ncnc(NCc4ncc[nH]4)c3c2)s1 | 1840 nM (active) | –
CCOC(=O)c1ccc(-c2ccc3ncnc(NCc4ncc[nH]4)c3c2)o1 | 582 nM (active) | –
CCN(Cc1cccs1)c1ncnc2ccc(-c3ccc4c(c3)OCO4)cc12 | 51.9 nM (active) | –
